ABCB6 inh MLPCN = human ABCB6 transporter inhibition; Q9NP58; K562-ABCB6 porphyrin accumulation, flow cytometry, 1 h; active compounds read low; fluorescence ratio to DMSO, % at 10 µM; hit rate 0.19% among 360,000;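 active means fluorescence ratio to DMSO below 75%, the collection mean minus 3 SD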;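 further: signal is porphyrin accumulated inside mitochondria; 100% equals median channel fluorescence of DMSO control wells; lower ratio means ABCB6 inhibition with less porphyrin fluorescence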
ANO1 activ = activates or potentiates the mouse TMEM16A chloride channel. B-score at 10 µM. HEK293 TMEM16A/YFP-H148Q/I152L, iodide quench fluorescence; active compounds read low. hit rate 0.3% among 340,000;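 active means fluorescence-ratio B-score plate-corrected deviation score at least 3 library SD below zero, with starting fluorescence score within 5 deviations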;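 further: channel opened by trigger with iodide after compound preincubation; score built on the fluorescence ratio of max minus min over baseline; more negative score means more quench and so TMEM16A activation or potentiation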
iPSC survival up = increases survival of single human iPS cells | hit rate 0.044% among 360,000 | hiPSC single-cell survival, ATPlite luminescence; 100% = ROCK inhibitor wells, 0% = DMSO | survival enhancement, % at 20 µM; in the data active means survival enhancement above about 18%;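 further: cells exposed to compounds for 16 hours before the ATP read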
TMEM16A inh = blocks the mouse calcium-activated chloride channel TMEM16A | Q8BHY3 | HEK293 TMEM16A/YFP iodide influx fluorescence, ionomycin | normalized B-score (activity score, 25-100; higher = stronger inhibition) at 10 µM | hit rate 1.2% among 310,000 | AID 588511;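 active means ratio plate-corrected score three or more library SD toward inhibition, starting fluorescence score within five deviations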;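 further: score derived from kinetic fluorescence span divided by baseline fluorescence per well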
DAGLB inh = blocks human DAGLB lipase activity | Q8NCG7 | HEK293T DAGLB membrane lysate, EnzChek fluorogenic substrate | inhibition, % at 5.17 µM | hit rate 0.059% among 340,000 | AID 504411; in the data active means inhibition above about 34%;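 further: 0% = enzyme with vehicle and 100% = wells lacking enzyme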
TMEM16A reconf = TMEM16A (mouse) chloride channel inhibition, re-confirmation; HEK293 TMEM16A/YFP-H148Q, iodide quench fluorescence; ionomycin added to raise cell calcium; shares compounds with TMEM16A inh; AID 652189; hit rate 39% among 2,300; inhibition, % at 10 µM;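 active means mean duplicate percent inhibition, scaled so buffer wells are 0 and the reference blocker 100, over three buffer SD above buffer mean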
TMEM16A Ca cntr = calcium mobilization counter-screen hit for TMEM16A inhibitor series; hit rate 2% among 2,300; calcium response (% of ionomycin), % at 10 µM; shares compounds with TMEM16A inh; TMEM16A/YFP HEK293, Fluo4 calcium mobilization; AID 652231;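 active means duplicate-averaged calcium signal over 20% of the ionomycin maximum, relative to buffer baseline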;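 further: each well's signal is peak minus trough fluorescence divided by its pre-addition baseline; 0% = buffer wells and 100% = ionomycin wells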
YFP-HEK293 quench = parental YFP-HEK293 iodide quench counter-screen activity. shares compounds with TMEM16A inh. ionomycin. YFP ratio F(max-min)/F0 at 10 µM. 2,300 tested, under 10 active. AID 652233;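 active means yellow fluorescent protein signal ratio exceeding the buffer control mean by over 5 SD of those controls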;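 further: ratio is mean of duplicate wells from kinetic YFP trace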
ClC-1 inh = selectivity of TMEM16A inhibitors: inhibition of rat ClC-1 chloride channel; shares compounds with TMEM16A inh; CHO ClC-1-YFP, iodide influx fluorescence quench; iodide control reads 0, buffer control 100; ratio percent, % at 10 µM; 2,300 tested, under 10 active; AID 652236;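 active means duplicate-mean ratio percent above the mean of iodide-only control wells, which defines zero, plus 5 of their SD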;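 further: higher percent means stronger block of ClC-1 iodide influx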
Starred values were filed as active, the others as inactive. This is a sample that favours compounds with a hit; in the whole collection about 1.5% have one here.

Screening Cc1ccc(OCc2cc(C(=O)N3CCN(c4ccccc4)CC3)no2)cc1C returned ABCB6 inh MLPCN 95.0, ANO1 activ inactive, iPSC survival up 0.1, TMEM16A inh inactive and DAGLB inh -3.2.
`CCCOc1ccc(C(=O)NNC(=S)NC(=O)c2ccco2)cc1` gave ABCB6 inh MLPCN 88.0, ANO1 activ inactive, iPSC survival up 0.2, TMEM16A inh 100*, DAGLB inh 2.6, TMEM16A reconf 43.0%*, TMEM16A Ca cntr 62.0%*, YFP-HEK293 quench -1.04 and ClC-1 inh -10.0.
Screening Cc1ccc(C)c(NC(=O)CSc2nc3nc(-c4cccs4)cc(C(F)(F)F)c3c(=O)[nH]2)c1 returned ABCB6 inh MLPCN 95.0, ANO1 activ inactive, iPSC survival up 1.3, TMEM16A inh inactive and DAGLB inh 13.8.
For COc1ccc(C(OC(=O)c2ccco2)C(=O)NC2CCCC2)cc1 (stereo unspecified) the results were ABCB6 inh MLPCN 100.0, ANO1 activ inactive, iPSC survival up 1.1, TMEM16A inh inactive and DAGLB inh -1.1.
Screening O=C(c1ccc(COc2ccc3c(c2)CCC3)o1)N1CCN(c2ccccc2)CC1 returned ABCB6 inh MLPCN 96.0, ANO1 activ inactive, iPSC survival up -3.6, TMEM16A inh 100*, DAGLB inh -13.3, TMEM16A reconf inactive, TMEM16A Ca cntr inactive, YFP-HEK293 quench -1.09 and ClC-1 inh -3.0.
O=C(Nc1ccc2c(c1)C(=O)N(CC1CCCO1)C2=O)c1cccc(Br)c1 (stereo unspecified) was read as ABCB6 inh MLPCN 94.0, ANO1 activ inactive, iPSC survival up 1.0, TMEM16A inh 100*, DAGLB inh -1.6, TMEM16A reconf 24.0%*, TMEM16A Ca cntr inactive, YFP-HEK293 quench -0.991 and ClC-1 inh -7.5.
`Cc1noc(C)c1COC(=O)c1cc(C)n(-c2ccccc2)c1C` gave ABCB6 inh MLPCN 84.0, ANO1 activ inactive, iPSC survival up -0.3, TMEM16A inh 25*, DAGLB inh -10.2, TMEM16A reconf 22.0%*, TMEM16A Ca cntr inactive, YFP-HEK293 quench -0.992 and ClC-1 inh -11.5.
For COc1ccc(NC(=O)CSc2ccc(-c3cccnc3)nn2)cc1 the results were ABCB6 inh MLPCN 100.0, ANO1 activ inactive, iPSC survival up -0.4, TMEM16A inh inactive and DAGLB inh -2.5.
Screening CC1(c2nnnn2-c2ccc3c(c2)OCCO3)CCC(=O)N1Cc1cccc(C(F)(F)F)c1 (stereo unspecified) returned ABCB6 inh MLPCN 101.0 and iPSC survival up 0.6.
For COc1ccc(OC)c(-c2cc(C3CCN(c4ncccc4[N+](=O)[O-])CC3)[nH]n2)c1 the results were ABCB6 inh MLPCN 95.0, iPSC survival up -2.1, TMEM16A inh inactive and DAGLB inh 5.3.
For CC1CC(C(=O)Nc2ccccc2)C(=O)O1 (stereo unspecified) the results were ABCB6 inh MLPCN 96.0, ANO1 activ inactive, iPSC survival up -0.2, TMEM16A inh inactive and DAGLB inh 0.0.
Screening COc1ccc(N(C)C(=O)c2cc3c(s2)-c2ccc(Cl)cc2S(=O)(=O)C3)c(OC)c1 returned ABCB6 inh MLPCN 91.0, ANO1 activ inactive, iPSC survival up 0.4, TMEM16A inh 25*, DAGLB inh -1.2, TMEM16A reconf 25.5%*, TMEM16A Ca cntr inactive, YFP-HEK293 quench -0.815 and ClC-1 inh -7.5.
`O=C1CC(c2ccccc2)c2ccc(O)cc2O1` (stereo unspecified) gave ABCB6 inh MLPCN 102.0, ANO1 activ inactive, iPSC survival up -0.8, TMEM16A inh 25*, DAGLB inh 5.7, TMEM16A reconf inactive, TMEM16A Ca cntr inactive, YFP-HEK293 quench -1.09 and ClC-1 inh 7.0.
For O=C(CCl)Nc1c[nH]c(=O)[nH]c1=O the results were ABCB6 inh MLPCN 95.0, ANO1 activ inactive, iPSC survival up -0.5 and DAGLB inh 0.1.
For COc1ccc(NS(=O)(=O)c2ccc3oc(SC(C)C(N)=O)nc3c2)cc1 (stereo unspecified) the results were ABCB6 inh MLPCN 94.0, ANO1 activ inactive, iPSC survival up -0.5, TMEM16A inh 25*, DAGLB inh 0.1, TMEM16A reconf inactive, TMEM16A Ca cntr inactive, YFP-HEK293 quench -0.905 and ClC-1 inh -13.5.
Screening CCOC(=O)c1cc(C)n(Cc2cccc(OC)c2OC)c1C returned ABCB6 inh MLPCN 97.0, ANO1 activ inactive, iPSC survival up -2.2, TMEM16A inh 25*, DAGLB inh -1.8, TMEM16A reconf 29.0%*, TMEM16A Ca cntr inactive, YFP-HEK293 quench -0.903 and ClC-1 inh -14.0.
O=C(Nc1nc(-c2ccc(S(=O)(=O)N3CCCCCC3)cc2)cs1)c1ccccc1 was read as ABCB6 inh MLPCN 89.0, ANO1 activ inactive, iPSC survival up -4.1, TMEM16A inh inactive and DAGLB inh -1.1.
For C=CCNc1ncnc2c1[nH]c1ccccc12 the results were ABCB6 inh MLPCN 90.0, ANO1 activ inactive, iPSC survival up 5.4, TMEM16A inh inactive and DAGLB inh -0.1.
Screening CCCCn1c(NC(C)=O)c(C#N)c2nc3ccccc3nc21 returned ABCB6 inh MLPCN 102.0, ANO1 activ inactive, iPSC survival up -2.1, TMEM16A inh inactive and DAGLB inh 2.3.
Screening O=c1c(Cc2ccccc2)c(O)c2cccc3c4c(n1c23)CCCC4 returned ABCB6 inh MLPCN 100.0, ANO1 activ inactive, iPSC survival up -0.7, TMEM16A inh 25*, DAGLB inh 3.7, TMEM16A reconf 41.0%*, TMEM16A Ca cntr inactive, YFP-HEK293 quench -0.917 and ClC-1 inh -8.0.
`COC(=O)Cc1nnc(NC(=O)C(C)C)s1` gave ABCB6 inh MLPCN 91.0, ANO1 activ inactive, iPSC survival up 1.0, TMEM16A inh 25*, DAGLB inh -0.7, TMEM16A reconf inactive, TMEM16A Ca cntr inactive, YFP-HEK293 quench -0.822 and ClC-1 inh -10.5.

Screens as filed in PubChem.
